Source: PubChem (National Center for Advancing Translational Sciences (NCATS))
IL1B secr inh = inflammasome signaling inhibition, IL-1 beta readout | THP-1 LPS/ATP IL-1B secretion, AlphaLISA, 16 h; stronger effect = lower value | activity change, % at 57.5 µM | hit rate 4.7% among 360,000 | AID 743279; in the data active = activity change below about -50%; inconclusive = mostly about -30% to -49%; also: % is scaled to controls: 0 for no effect and ±100 for the full control effect
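Secreted IL-1B measured by AlphaLISA bead assay after 16 h compound exposure of THP-1 cells; compounds (final up to 57.5 uM) added 1 h before LPS (250 ng/mL) and ATP (1.25 mM) stimulation; lower signal means less secretion.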
TDP1 cell CPT = growth inhibition of DT40 Tdp1-/-;hTDP1 cells with camptothecin (screen for TDP1 inhibitors) | chicken DT40 Tdp1-/-;hTDP1 cells + 20 nM CPT, ATP luminescence, 48 h | Potency, µM (highest dose often 46.2 µM), for inactives: at the top dose activity change, negative = growth inhibition, usual class: inhibitors | hit rate 12% among 420,000 | AID 686979; also: potency is read from the fitted curve at half-maximal effect; % is scaled to controls: 0 for no effect and ±100 for the full control effect; nearly all actives have a fitted effect of over 55% in size
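Cell growth measured by CellTiter-Glo luminescence after a minimum 48 h, 37 C compound exposure with 20 nM CPT in Tdp1-knockout DT40 cells stably expressing hTDP1, seeded 400/well; qHTS titration format.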
TDP1 inh = TDP1 (human) enzyme inhibition; AID 485290; Potency, µM (doses to about 130 µM), for the others: top-dose activity change, negative = inhibition, hits mostly inhibitors; recombinant TDP1, AlphaScreen DNA substrate cleavage; hit rate 0.28% among 350,000; Q9NUW8; also: potency is read from the fitted curve at half-maximal effect; % is scaled to controls: 0 for no effect and ±100 for the full control effect; nearly all actives have a fitted effect of over 40% in size
Target sequence (Q9NUW8 whole entry, looked up): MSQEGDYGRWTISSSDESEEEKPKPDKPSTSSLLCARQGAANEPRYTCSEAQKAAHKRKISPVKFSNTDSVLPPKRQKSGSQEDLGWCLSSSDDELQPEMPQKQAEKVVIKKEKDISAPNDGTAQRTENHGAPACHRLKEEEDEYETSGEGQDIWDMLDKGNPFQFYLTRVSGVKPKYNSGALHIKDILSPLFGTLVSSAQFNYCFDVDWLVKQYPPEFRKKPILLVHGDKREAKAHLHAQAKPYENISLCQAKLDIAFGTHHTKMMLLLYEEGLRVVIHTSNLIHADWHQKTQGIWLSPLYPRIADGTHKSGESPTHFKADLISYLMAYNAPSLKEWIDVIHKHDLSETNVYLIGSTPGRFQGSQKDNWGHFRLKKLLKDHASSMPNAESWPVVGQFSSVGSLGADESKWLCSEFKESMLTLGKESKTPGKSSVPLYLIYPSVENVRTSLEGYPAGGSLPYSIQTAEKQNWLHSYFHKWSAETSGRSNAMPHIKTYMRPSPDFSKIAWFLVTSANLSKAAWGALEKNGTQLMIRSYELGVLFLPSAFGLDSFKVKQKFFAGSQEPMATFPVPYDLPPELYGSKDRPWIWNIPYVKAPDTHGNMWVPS
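Steps: enzyme plus compound, 15 min RT; add biotin/phosphotyrosine-FITC oligonucleotide (15 nM final), react 5 min; add donor/acceptor beads (10 ug/ml final), 10 min; read AlphaScreen. Tdp1 at 1 nM final.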
TGFb SMAD3 inh = blocks TGF-b signaling; Potency, µM (series often up to 46.1 µM), inactives show top-dose activity, negative = inhibition, actives largely listed as inhibitors; HepG2 CAGA-GFP TGF-b/SMAD3 reporter, GFP fluorescence, 18 h; TGF-beta stimulated, 500 pg/mL final; hit rate 1.2% among 410,000; AID 588855; also: potency is read from the fitted curve at half-maximal effect; % is scaled to controls: 0 for no effect and ±100 for the full control effect; nearly all actives have a fitted effect of over 65% in size
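First, reporter cells (HEPG2 CAGA-GFP) rested 2 h at 37 degrees C. Next, compounds were pinned in and TGF-beta added to 500 pg/mL final. After 18 h, GFP was imaged per cell and summed per well.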
TDP1 cell noCPT = qHTS for Inhibitors of human tyrosyl-DNA phosphodiesterase 1 (TDP1): qHTS in cells in absence of CPT; DT40 Tdp1-/- hTDP1 cells, no CPT, ATP luminescence, 48 h; Potency, µM (titrated, usually from 46.2 µM), without a hit: at the top dose activity change, negative = growth inhibition, usual class: inhibitors; hit rate 15% among 420,000; AID 686978, 2013; also: potency is read from the fitted curve at half-maximal effect; % is scaled to controls: 0 for no effect and ±100 for the full control effect; nearly all actives have a fitted effect of over 55% in size
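Chicken DT40 Tdp1-/- cells complemented with human TDP1, screened without camptothecin (DMSO vehicle only), 400 cells/well. Compounds pin-transferred, cells incubated at 37 °C for at least 48 hr. Growth read as ATP-dependent luminescence (CellTiter-Glo, 30 min at RT).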
HepG2 tox = HepG2 cytotoxicity, counter-screen for TGF-b inhibitors | hit rate 0.76% among 410,000 | Potency, µM (highest dose often 46.1 µM), for inactives: top-dose activity change, negative = cytotoxicity, most hits filed as cytotoxic | HepG2 CAGA-GFP viability, ATP luminescence, 18 h; also: potency is read from the fitted curve at half-maximal effect
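CellTiter-Glo luminescence gave cytotoxicity after 18 hours at 37 degrees C. The cells were HepG2 CAGA-GFP in 1% FBS DMEM, stimulated with 500 pg/mL TGF-beta after compound addition. %Activity was normalised to no-cell wells (complete cell-killing) and DMSO (no toxicity), and curves were fitted and classified.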
An asterisk follows results filed as active; ? = inconclusive; . = not tested or not shown. Only some compounds are listed: those with a hit (about 19% of all), similar ones and a draw of the others. Unless noted, calls follow the shape of the dose curve; as a rule, active = well fitted curve in the direction sought with a large enough effect; inconclusive = small, poorly fitted or top-dose-only effect, or another doubt; inactive = no such curve, though single readings can be large; an effect the other way counts as inactive or inconclusive.

SMILES	IL1B secr inh	TDP1 cell CPT	TDP1 inh	TGFb SMAD3 inh	TDP1 cell noCPT	HepG2 tox
Cc1noc(C)c1S(=O)(=O)NCCc1csc2nc(-c3ccc(Cl)cc3)nn12	.	23.1µM*	2.6%	-3.7%	11.6µM*	-16.1%
CN(Cc1ccc(F)cc1)C(=O)C(c1ccccc1)c1ccccc1	?	-26.9%	.	-6.5%	?	-6.0%
Cc1cc(Oc2ccc3ccccc3c2)nc(SCC(=O)c2ccccc2)n1	11.6	20.6µM*	4.7%	?	18.4µM*	-24.9%
CSc1nnc(SCC(=O)Nc2ccc3[nH]c(=O)[nH]c3c2)s1	-3.8	-8.2%	0.7%	-3.6%	22.1%	-3.7%
CC(=O)c1cccc(NC(=S)NC(=O)c2ccc(C)cc2)c1	-6.5	?	2.4%	-9.9%	18.4µM*	5.9%
Cc1cccc(CS(=O)(=O)CC2Nc3ccc(C(=O)NCc4ccccc4)cc3NC2=O)c1 (configuration not stated)	.	11.6µM*	5.3%	?	6.51µM*	-34.1%
CC(C)Oc1cccc(C(=O)C2CCCN(C(=O)c3ccsc3)C2)c1 (configuration not stated)	3.8	1.3%	.	3.9%	-0.9%	10.7%
O=[N+]([O-])c1cccc(COc2ccc(CN3CCOCC3)cc2)c1	-17.0	?	.	7.3%	16.4µM*	-29.3%
O=C(O)c1ccc2ncsc2c1	-11.0	-1.4%	44.7µM*	8.6%	0.4%	-0.1%
COc1ccc(Br)cc1CN(C)C(=O)c1cc(Cl)c2c(c1)OCCO2	-26.3	?	4.5%	-18.7%	20.6µM*	-1.8%
COC(=O)c1ccc2nc(-c3ccc(F)cc3)c(Cc3cccc(Cl)c3)n2c1	30.3	?	.	.	18.4µM*	.
Cc1c(Cc2ccccc2)c(=O)oc2cc(OCC(=O)NCc3ccccn3)ccc12	-51.6*	?	0.9%	-15.0%	-17.0%	-49.5%
CNc1ccc(C=O)cc1Br	.	-5.8%	.	6.4%	-23.0%	4.6%
COc1cccc(NC(=O)CN(C)C(=O)c2ccc(N3CCCCC3)c([N+](=O)[O-])c2)c1	22.2	?	6.6%	?	?	-27.7%
Cc1ccc(NC(=O)CN2C(=O)COc3ccc(S(=O)(=O)NC4CCCC4)cc32)cc1N(C)C	.	-24.8%	3.7%	-24.9%	?	-15.4%
Cc1ccc(NC(=O)c2c(C)oc3c2C2=NCCN2C=N3)cc1F	.	?	1.9%	?	?	-12.4%
CCOc1ccccc1NC(=O)C(c1ccccc1)N1CCN(CC(=O)N2CCOCC2)CC1 (configuration not stated)	14.1	23.1µM*	-2.6%	9.4%	-16.4%	7.5%
CCOC(=O)c1cc2c(ccn2C)n1CC(=O)N1CCN(c2ccc(F)cc2)CC1	-1.9	0.7%	4.2%	5.4%	-9.7%	1.9%
COc1ccccc1-c1cc2nc(NCCOc3ccccc3)ccn2n1	-1.9	18.4µM*	.	?	16.4µM*	-38.1%
CC(O)(c1ccc(F)c(F)c1)c1nc(-c2csc3ccccc23)cs1 (configuration not stated)	-1.3	?	.	?	?	-69.5%
Cc1ccc(S(=O)(=O)C2(C(=O)Nc3ccc(Cl)c(C(F)(F)F)c3)CC2)cc1	.	?	0.9%	11.2µM*	16.4µM*	-49.7%
Cc1ccc(S(=O)(=O)n2nccc2-c2c(-c3ccc(Cl)cc3)noc2C)cc1	-13.9	?	-2.6%	?	16.4µM*	-71.6%
CCCNC(=O)c1cc(C2CCCN(C(=O)c3cc(F)ccc3C)C2)on1 (configuration not stated)	19.1	?	.	?	-15.6%	-60.3%
FC(F)(F)c1cccc(-c2cc3nc(NCCOc4ccccc4)ccn3n2)c1	-14.1	?	.	?	?	-85.1%
COc1cc(/C=C2/N=C(C3CCCCC3)OC2=O)cc(OC)c1OC	-24.5	-21.2%	0.0%	?	-19.2%	6.3%
SMILES	IL1B secr inh	TDP1 cell CPT	TDP1 inh	TGFb SMAD3 inh	TDP1 cell noCPT	HepG2 tox
O=C(O)c1ccc(N2C(=O)CSC2=S)cc1	-62.3*	?	.	5.8%	?	-16.7%
CN(C)S(=O)(=O)c1ccc(C(=O)NCCSc2c(-c3ccc(Br)cc3)[nH]c3ccccc23)cc1	.	4.11µM*	0.0%	?	2.31µM*	-26.4%
COc1ccc(CNC(=O)C(=O)NCC(c2ccco2)S(=O)(=O)c2cccs2)cc1 (configuration not stated)	.	-14.4%	0.0%	4.1%	?	4.6%
COc1ccccc1Oc1c(C)oc2c(CN(C)C)c(O)ccc2c1=O	-1.0	-1.8%	1.8%	6.6%	-0.1%	10.3%
Cc1cc(C)cc(NC(=O)CCn2c(=O)c3cccn3c3ccccc32)c1	20.3	5.8µM*	3.6%	-29.1%	8.2µM*	-70.3%
CCCCN1C(=O)C(CC(=O)NCc2ccco2)CC(C(=O)N(C(C)C)C(C)C)=C1C (configuration not stated)	?	-0.3%	.	-6.0%	-1.2%	13.4%
O=C(NCCCO)c1cc2c([nH]c3ccccc32)c(-c2ccccc2)n1	-88.3*	14.6µM*	.	-5.9%	13µM*	-13.0%
O=S1(=O)CCN(c2ccccc2CC(c2c[nH]c3ccccc23)c2c[nH]c3ccccc23)CC1	-10.8	8.2µM*	.	?	13µM*	-10.1%
COc1ccc(-c2ccc(C)cc2)cc1[C@H]1[C@H]2C=CC[C@@H](C)[C@@H]2C(=O)N1Cc1ccccc1	31.0	?	-1.2%	-14.5%	?	-7.6%
CC(=O)c1ccc(N(CC(=O)NCc2ccc3c(c2)OCO3)C(=O)c2csnn2)cc1	17.6	17.3%	11.4%	-2.1%	-22.1%	1.6%
c1ccc(COc2ccc(-c3cc4nc(NCCCn5ccnc5)ccn4n3)cc2)cc1	-14.7	23.1µM*	.	-1.5%	16.4µM*	-44.1%
CC(C)N(CC(=O)Nc1ccc(Cl)cc1C(F)(F)F)C(=O)CCl	-115.5*	20.6µM*	2.7%	?	6.51µM*	-40.7%
